Assay outcomes from PubChem.
Shown are actives, neighbours in structure and some others; about 5.5% of the full set was active somewhere.
RORgamma inh = ROR gamma (mouse) transcription inhibition | Drosophila S2 Gal4-RORgamma UAS-luciferase reporter, 20 h | Potency, µM (titrated, usually from 53.6 µM), hits mostly inhibitors | actives 5.4% (n = 310,000) | AID 2551; also: nearly all actives have a fitted effect of over 60% in size
Target sequence (P51450 whole entry, looked up, the tested form may be a part): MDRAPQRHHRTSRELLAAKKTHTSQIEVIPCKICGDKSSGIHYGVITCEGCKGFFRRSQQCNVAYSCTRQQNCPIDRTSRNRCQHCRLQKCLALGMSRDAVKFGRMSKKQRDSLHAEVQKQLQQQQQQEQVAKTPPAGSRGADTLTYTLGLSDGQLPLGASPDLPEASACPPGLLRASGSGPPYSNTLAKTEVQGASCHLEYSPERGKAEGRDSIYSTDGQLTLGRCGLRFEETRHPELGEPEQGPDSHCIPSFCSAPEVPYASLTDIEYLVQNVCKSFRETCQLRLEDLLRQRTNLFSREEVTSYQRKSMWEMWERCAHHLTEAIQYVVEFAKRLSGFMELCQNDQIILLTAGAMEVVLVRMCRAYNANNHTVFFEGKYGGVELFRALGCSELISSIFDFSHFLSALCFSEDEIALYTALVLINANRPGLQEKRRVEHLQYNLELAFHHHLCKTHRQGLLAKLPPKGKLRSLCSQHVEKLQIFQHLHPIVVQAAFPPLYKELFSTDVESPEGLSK
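Stable Schneider cell line, Gal4 DNA-binding domain fused to ROR gamma, UAS-luciferase. Cmpd 1 hr RT → CuSO4 700 uM final → 20 hr RT → luciferase reagent 10 min → luminescence.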
a7 integrin act = activators of alpha7 integrin expression for muscular dystrophy; alpha7betagal myoblasts, beta-gal FDG fluorescence, 48 h; Potency, µM (top dose mostly 38.3 µM), most hits filed as activators; actives 0.064% (n = 350,000); AID 624291; also: nearly all actives have a fitted effect of over 60% in size
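Alpha7betagal+/- myoblasts (passage 13) were plated 16-24 hr, then exposed to compounds (1:260 dilution of DMSO stock) for 48 hours at 37C. After MPER lysis, β-galactosidase reporter activity was read as FDG fluorescence (ex 480/em 540) after 30 minutes.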
uPA surface inh = cell surface uPA generation inhibition; Potency, µM (series often up to 38.3 µM), most hits filed as inhibitors; actives 0.31% (n = 330,000); cell surface uPA generation assay, qHTS; active = well fitted inhibition curve with a large enough effect; inconclusive = small, poorly fitted or top-dose-only effect; inactive = no such curve, though single readings can be large or run the other way; tested in mouse RAW 264.7 cells; also: nearly all actives have a fitted effect of over 55% in size
Chronic BCR inh = chronic active BCR signaling inhibition. ABC-DLBCL IkBa-CBG/CBR reporter, luminescence ratio, 4 h. Potency, µM (highest dose often 46.1 µM), actives largely listed as inhibitors. actives 0.05% (n = 340,000). AID 493014; active = well fitted inhibition curve with a large enough effect in the signal ratio, with a control signal flat, not every such curve was filed as active; inconclusive = small, poorly fitted or top-dose-only effect, or effect the other way, or a change in a side signal; the % refers to the signal ratio
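Doxycycline induced both beetle luciferases in TMD8 lymphoma cells; IKK-driven degradation limits the IkappaBalpha-fused green signal, while red luminescence normalises for cell number and nonspecific effects. Compounds tested up to 46 uM, 4 hrs.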
Gal4-VP16 FLuc = inhibits Gal4-VP16 luciferase reporter, ROR gamma counter-screen; Drosophila S2 Gal4-VP16 UAS-luciferase, luminescence, 20 h; Potency, µM (titrated, usually from 53.6 µM), hits mostly inhibitors; actives 3.5% (n = 310,000); AID 2546;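 also: Gal4-VP16 expression switched on by copper sulfate through the metallothionein promoter; nearly all actives have a fitted effect of over 50% in size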
Mito fusion act = blocks mitochondrial division or promotes mitochondrial fusion. S. cerevisiae fusion-defective mutant growth rescue, CellTiterGlo 48 h. Potency, µM (top dose mostly 46.1 µM), usual class: activators. actives 0.23% (n = 320,000). AID 485298; also: nearly all actives have a fitted effect of over 45% in size
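Yeast fusion mutant, YPEG (non-fermentable carbon), compound, 48 h at 37C non-permissive; CellTiterGlo added, 10 min RT, luminescence read. Rescued growth = division inhibition.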
Of the large screens only hits and unclear results are named; the others gave an inactive call. Unless noted, calls follow the shape of the dose curve; as a rule, active = well fitted curve in the direction sought with a large enough effect; inconclusive = small, poorly fitted or top-dose-only effect, or another doubt; inactive = no such curve, though single readings can be large; an effect the other way counts as inactive or inconclusive.

CCOc1ccc(NC(=O)c2cc(S(=O)(=O)NC3CCCC3)ccc2F)cc1	none (no result: RORgamma inh, a7 integrin act, uPA surface inh, Gal4-VP16 FLuc, Mito fusion act)
COc1cc(Cl)c(C)cc1NC(=O)COC(=O)CCc1nc2ccccc2c(=O)[nH]1	a7 integrin act inconclusive (no result: RORgamma inh, Gal4-VP16 FLuc)
C(=N\Nc1nc(-c2cccnc2)nc2ccccc12)/c1ccccc1	RORgamma inh inconclusive
CSCC[C@H](NC(=O)[C@H](Cc1ccccc1)n1c(=O)[nH]c2ccccc2c1=O)C(=O)NCC1CCC(C(=O)O)CC1 (stereo not given in full)	none
CC1=CCC2C(=O)N(c3nc4ccccc4n3C)C(=O)C2C1 (stereo not given)	RORgamma inh 3.55µM, Gal4-VP16 FLuc inconclusive (no result: Chronic BCR inh)
CC(C)C(=O)N1CCN(c2c(Cl)cccc2[N+](=O)[O-])CC1	none
O=C(c1ccc2c3c(cccc13)CC2)C1CCCN(Cc2ccc(OCCO)cc2)C1 (stereo not given)	uPA surface inh inconclusive, Chronic BCR inh inconclusive
Cc1ccc(OCC(=O)NNC(=S)NC(=O)c2ccc(Br)o2)c(C)c1	RORgamma inh inconclusive, Gal4-VP16 FLuc inconclusive
O=S(=O)(Nc1cccc2cccnc12)c1ccc(Br)cc1	RORgamma inh 0.56µM, Gal4-VP16 FLuc 1.3µM (no result: a7 integrin act, uPA surface inh, Chronic BCR inh, Mito fusion act)
Cn1cccc1C(=O)N1CCC[C@@]2(CCN(c3ncccn3)C2)C1	none (no result: a7 integrin act, uPA surface inh, Chronic BCR inh, Mito fusion act)
c1ccc2c(c1)CC/C2=N/Nc1nc2ccccc2[nH]1	RORgamma inh 1.1µM, Chronic BCR inh inconclusive, Gal4-VP16 FLuc 5.6µM
Cc1ccc(C(=O)N/N=C\c2ccc([N+](=O)[O-])s2)cn1	RORgamma inh 2.82µM, Gal4-VP16 FLuc 3.16µM
COc1cnc(-c2ccccn2)nc1Oc1ccccc1	RORgamma inh 11µM, Gal4-VP16 FLuc inconclusive
COC(=O)c1ccc(C(NC(=O)OCc2ccccc2)/C(=C/[C@@H](C)C(=O)NCc2ccc(-c3ccccc3)cc2)c2cccnc2)cc1 (stereo not given in full)	none (no result: a7 integrin act, uPA surface inh, Chronic BCR inh, Mito fusion act)
CC(C)OCCCNC(=S)Nc1ccc(S(N)(=O)=O)cc1	Chronic BCR inh inconclusive, Gal4-VP16 FLuc 35µM
CC(C)=C1CCC(C)CC1=NNC(N)=S (stereo not given)	none (no result: RORgamma inh, Chronic BCR inh, Gal4-VP16 FLuc, Mito fusion act)
COc1ccc(C2C3C=CCC(c4cccc(-c5ccc(N(C)C)cc5)c4)C3C(=O)N2Cc2ccccc2)cc1Cl (stereo not given)	none (no result: a7 integrin act, uPA surface inh, Chronic BCR inh, Mito fusion act)
CC(C1CC1)N(Cc1ccccc1)C(=O)NC(=O)c1ccccc1 (stereo not given)	none
